Reference: PubChem BioAssay AID1159580 (chemical genetic matrix, 2015)
The campaign covered roughly 5,500 compounds. About 2,000 (36%) were called active. About 18% were inconclusive and are not listed. Cut-off read from the data, not from the text of the source: active = normalized growth mostly below about 0.91 (no sharp cut-off); inconclusive = no clear call, values can overlap the other calls; inactive = mostly above about 0.92. This is one part of the list.

Assay: chemical genetic growth profiling, strain panel (AID 1159580);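 note: tested at 20 µM; growth read once vehicle control cultures reached saturation at 30 °C; 1 = growth at the plate median or of vehicle wells; lower values mean less growth of the strain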
Details: S. cerevisiae deletion strains, growth OD

Measured: normalized growth

CCCCC(CC)CN1CN(CC(CC)CCCC)CC(C)(N)C1 (stereo not drawn)
inactive: locus YDL185W, strain tfp1, stronger effect = lower value 1.02 | locus YGL078C, strain dbp3, stronger effect = lower value 1 | locus YIL125W, strain kgd1, stronger effect = lower value 1.01
active: locus YAL013W, strain DEP1, stronger effect = lower value 0.14 | locus YAL021C, strain ccr4, stronger effect = lower value 0.0639 | locus YAL026C, strain drs2, stronger effect = lower value 0.0615 | locus YAL030W, strain snc1, stronger effect = lower value 0.0534 | locus YBL061C, strain skt5, stronger effect = lower value 0.0552 | locus YBR009C, strain hhf1, stronger effect = lower value 0.0618 | locus YBR021W, strain FUR4, stronger effect = lower value 0.168 | locus YBR023C, strain chs3, stronger effect = lower value 0.0607 | locus YBR171W, strain sec66, stronger effect = lower value 0.0721 | locus YBR229C, strain ROT2, stronger effect = lower value 0.816 | locus YBR231C, strain swc5, stronger effect = lower value 0.0597 | locus YBR279W, strain paf1, stronger effect = lower value 0.088 | locus YCL011C, strain gbp2, stronger effect = lower value 0.0548 | locus YCL016C, strain dcc1, stronger effect = lower value 0.0625 | locus YCL029C, strain bik1, stronger effect = lower value 0.573 | locus YCL061C, strain MRC1, stronger effect = lower value 0.062 | locus YCL069W, strain vba3, stronger effect = lower value 0.0607 | locus YCR088W, strain abp1, stronger effect = lower value 0.0577 | locus YDL005C, strain med2, stronger effect = lower value 0.0691 | locus YDL035C, strain GPR1, stronger effect = lower value 0.329 | locus YDL040C, strain nat1, stronger effect = lower value 0.055 | locus YDL074C, strain BRE1, stronger effect = lower value 0.228 | locus YDL101C, strain DUN1, stronger effect = lower value 0.417 | locus YDL134C, strain PPH21, stronger effect = lower value 0.58 | locus YDL192W, strain arf1, stronger effect = lower value 0.0997 | locus YDR001C, strain nth1, stronger effect = lower value 0.0567 | locus YDR069C, strain doa4, stronger effect = lower value 0.0614 | locus YDR101C, strain arx1, stronger effect = lower value 0.573 | locus YDR137W, strain rgp1, stronger effect = lower value 0.111 | locus YDR150W, strain NUM1, stronger effect = lower value 0.801 | locus YDR159W, strain sac3, stronger effect = lower value 0.0869 | locus YDR162C, strain NBP2, stronger effect = lower value 0.233 | locus YDR195W, strain ref2 0.116 | locus YDR297W, strain sur2, stronger effect = lower value 0.0539 | locus YDR318W, strain mcm21, stronger effect = lower value 0.471 | locus YDR334W, strain swr1, stronger effect = lower value 0.0598 | locus YDR335W, strain msn5, stronger effect = lower value 0.0571 | locus YDR388W, stronger effect = lower value 0.15 | locus YDR392W, strain spt3, stronger effect = lower value 0.0725 | locus YDR502C, strain sam2, stronger effect = lower value 0.401 | locus YEL003W, strain gim4, stronger effect = lower value 0.0521 | locus YEL037C, strain rad23, stronger effect = lower value 0.0554 | locus YEL061C, strain CIN8 (second series), stronger effect = lower value 0.0574 | locus YEL061C, strain CIN8, stronger effect = lower value 0.472 | locus YER015W, strain faa2, stronger effect = lower value 0.0593 | locus YER016W, strain bim1, stronger effect = lower value 0.0563 | locus YER110C, stronger effect = lower value 0.627 | locus YER111C, strain swi4, stronger effect = lower value 0.0661 | locus YER155C, strain BEM2 (second series), stronger effect = lower value 0.0846 | locus YER155C, strain BEM2, stronger effect = lower value 0.425 | locus YER167W, strain BCK2, stronger effect = lower value 0.55 | locus YFR010W, strain ubp6, stronger effect = lower value 0.0701 | locus YGL086W, strain mad1, stronger effect = lower value 0.283 | locus YGL167C, strain pmr1, stronger effect = lower value 0.0684 | locus YGL173C, strain kem1, stronger effect = lower value 0.0624 | locus YGL227W, strain vid30, stronger effect = lower value 0.0601 | locus YGL240W, strain doc1, stronger effect = lower value 0.0704 | locus YGL248W, strain PDE1, stronger effect = lower value 0.633 | locus YGL253W, strain hxk2, stronger effect = lower value 0.0538 | locus YGR078C, strain PAC10, stronger effect = lower value 0.469 | locus YGR135W, strain pre9, stronger effect = lower value 0.381 | locus YGR229C, strain SMI1, stronger effect = lower value 0.0664 | locus YGR252W, strain gcn5, stronger effect = lower value 0.224 | locus YHR013C, strain ard1, stronger effect = lower value 0.124 | locus YHR027C, strain rpn1, stronger effect = lower value 0.0601 | locus YHR030C, strain SLT2, stronger effect = lower value 0.133 | locus YHR079C, strain IRE1 (second series), stronger effect = lower value 0.573 | locus YHR094C, strain hxt1, stronger effect = lower value 0.911 | locus YHR129C, strain ARP1, stronger effect = lower value 0.716 | locus YHR142W, strain chs7, stronger effect = lower value 0.077 | locus YHR200W, strain rpn10, stronger effect = lower value 0.214 | locus YIL066C, strain RNR3, stronger effect = lower value 0.45 | locus YIL073C, strain SPO22, stronger effect = lower value 0.364 | locus YIR030C, strain dcg1, stronger effect = lower value 0.651 | locus YJL092W, strain hpr5, stronger effect = lower value 0.0575 | locus YJL095W, strain BCK1 (second series), stronger effect = lower value 0.0537 | locus YJL095W, strain BCK1, stronger effect = lower value 0.188 | locus YJL115W, strain asf1, stronger effect = lower value 0.068 | locus YJL129C, strain trk1, stronger effect = lower value 0.083 | locus YJL134W, strain LCB3, stronger effect = lower value 0.918 | locus YJL154C, strain vps35, stronger effect = lower value 0.0563 | locus YJL164C, strain tpk1, stronger effect = lower value 0.0598 | locus YJL166W, strain qcr8, stronger effect = lower value 0.0595 | locus YJL168C, strain set2, stronger effect = lower value 0.826 | locus YJL187C, strain SWE1 (second series), stronger effect = lower value 0.513
